TGFb SMAD3 inh: blocks TGF-b signaling; HepG2 CAGA-GFP TGF-b/SMAD3 reporter, GFP fluorescence, 18 h; TGF-beta stimulated, 500 pg/mL final; Potency, µM (doses to about 46.1 µM), actives largely listed as inhibitors; 1.2% of 410,000 active; AID 588855; also: nearly all actives have a fitted effect of over 65% in size
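Using HEPG2 CAGA-GFP reporter cells at 1000 cells/well, we pinned test compounds, stimulated with recombinant TGF-beta (500 pg/mL final) and measured total well GFP after 18 h.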
IL1B secr inh: inflammasome signaling inhibition, IL-1 beta readout | THP-1 LPS/ATP IL-1B secretion, AlphaLISA, 16 h; active compounds read low | activity change, % at 57.5 µM | 4.7% of 360,000 active; in the data active = activity change below about -50%; inconclusive = mostly about -30% to -49%
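Secreted IL-1B measured by AlphaLISA bead assay after 16 h compound exposure of THP-1 cells; compounds (final up to 57.5 uM) added 1 h before LPS (250 ng/mL) and ATP (1.25 mM) stimulation; lower signal means less secretion.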
HepG2 tox: counter-screen for TGF-b inhibitors: cytotoxicity in HepG2 cells | HepG2 CAGA-GFP viability, ATP luminescence, 18 h | AID 588856 | 0.76% of 410,000 active | Potency, µM (highest dose often 46.1 µM), actives largely listed as cytotoxic
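CellTiter-Glo luminescence gave cytotoxicity after 18 hours at 37 degrees C. The cells were HepG2 CAGA-GFP in 1% FBS DMEM, stimulated with 500 pg/mL TGF-beta after compound addition. %Activity was normalised to no-cell wells (complete cell-killing) and DMSO (no toxicity), and curves were fitted and classified.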
TDP1 cell noCPT: qHTS for Inhibitors of human tyrosyl-DNA phosphodiesterase 1 (TDP1): qHTS in cells in absence of CPT | Potency, µM (series often up to 46.2 µM), usual class: inhibitors | 15% of 420,000 active | DT40 Tdp1-/- hTDP1 cells, no CPT, ATP luminescence, 48 h; also: nearly all actives have a fitted effect of over 55% in size
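Camptothecin absent (DMSO only). Human TDP1-complemented DT40 knockout cells, 400 cells/well, 37 °C for minimum 48 hr; ATP measured via CellTiter-Glo, 30 min dark incubation, luminescence.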
DT40 TDP1 CPT: DT40-hTDP1 cell growth loss with CPT | AID 686979 | chicken DT40 Tdp1-/-;hTDP1 cells + 20 nM CPT, ATP luminescence, 48 h | 12% of 420,000 active | Potency, µM (highest dose often 46.2 µM), hits mostly inhibitors; also: nearly all actives have a fitted effect of over 55% in size
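Cell growth measured by CellTiter-Glo luminescence after a minimum 48 h, 37 C compound exposure with 20 nM CPT in Tdp1-knockout DT40 cells stably expressing hTDP1, seeded 400/well; qHTS titration format.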
S-ASM inh: blocks human secretory acid sphingomyelinase; P17405; placental ASM, HMU-PC fluorogenic substrate, 60 min; Potency, µM (top dose mostly 57.5 µM), hits mostly inhibitors; 0.006% of 340,000 active
Target sequence (P17405 47-631 limits assumed): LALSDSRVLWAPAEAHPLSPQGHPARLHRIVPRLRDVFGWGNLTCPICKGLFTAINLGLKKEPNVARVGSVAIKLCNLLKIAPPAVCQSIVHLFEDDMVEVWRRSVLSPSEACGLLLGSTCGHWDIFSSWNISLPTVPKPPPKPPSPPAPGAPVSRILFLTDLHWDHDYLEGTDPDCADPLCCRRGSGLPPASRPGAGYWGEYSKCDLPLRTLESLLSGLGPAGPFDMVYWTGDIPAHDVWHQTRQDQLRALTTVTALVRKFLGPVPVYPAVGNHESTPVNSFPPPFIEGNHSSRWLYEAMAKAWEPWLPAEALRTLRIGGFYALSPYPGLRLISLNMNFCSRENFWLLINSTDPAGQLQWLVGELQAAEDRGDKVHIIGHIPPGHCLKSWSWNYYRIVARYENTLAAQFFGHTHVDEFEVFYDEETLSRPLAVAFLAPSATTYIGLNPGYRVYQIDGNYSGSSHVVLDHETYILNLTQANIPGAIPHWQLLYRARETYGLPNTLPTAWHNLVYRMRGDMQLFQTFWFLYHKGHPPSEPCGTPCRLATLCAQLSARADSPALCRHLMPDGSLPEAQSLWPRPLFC
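Human placenta-derived ASM preincubated with compound 10 min at room temperature, then reacted with 9 uM (final) fluorogenic HMU-PC substrate for 60 min at 37 C. Stop solution raises pH to 10; fluorescence read at Ex 386/Em 447 nm.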
Each line names hits and unclear results; the compound was inactive in the other large screens; ! = not confirmed by another sample. An excerpt weighted towards active compounds, which were near 19% of everything screened. Unless noted, calls follow the shape of the dose curve; as a rule, active = well fitted curve in the direction sought with a large enough effect; inconclusive = small, poorly fitted or top-dose-only effect, or another doubt; inactive = no such curve, though single readings can be large; an effect the other way counts as inactive or inconclusive.

N#CCn1c(CCl)nc2ccccc2c1=O	IL1B secr inh -56, TDP1 cell noCPT 2.6µM, DT40 TDP1 CPT 4.6µM
CCC1Nc2ncnc(N3CCN(c4ccccn4)CC3)c2N(Cc2ccc(Br)cc2)C1=O (stereo unspecified)	IL1B secr inh inconclusive, TDP1 cell noCPT inconclusive, DT40 TDP1 CPT inconclusive
CS(=O)(=O)c1ccc(C2=C(CNC(=O)c3ccncc3)[C@H]3CC[C@@H](C2)N3Cc2ccccc2)cc1	none (no result: S-ASM inh)
NCCc1ccccc1	none
C=C1C2CCC3[C@@](CC[C@@H]4C(C(=O)O)CC(OC5OC(CO)C(OS(=O)(=O)O)C(OS(=O)(=O)O)C5OC(=O)CC(C)C)C[C@]34C)(C2)C1O (stereo partly specified)	none (no result: TGFb SMAD3 inh, IL1B secr inh, HepG2 tox, S-ASM inh)
CCC1(c2ccccc2)C(=O)NC(=O)N(C(=O)c2ccccc2)C1=O (stereo unspecified)	none (no result: TGFb SMAD3 inh, IL1B secr inh, HepG2 tox, S-ASM inh)
OC1/C(=C/c2ccc(Cl)cc2Cl)N2CCC1CC2 (stereo unspecified)	none
COc1ccc(-[n+]2c(-c3ccccc3)cc(-c3ccccc3)cc2-c2ccccc2)cc1	TGFb SMAD3 inh inconclusive, IL1B secr inh -76, TDP1 cell noCPT 0.26µM, DT40 TDP1 CPT 0.41µM
C[C@@H](N)[C@@H](O)c1ccccc1	none (no result: TGFb SMAD3 inh, IL1B secr inh, HepG2 tox, S-ASM inh)
Nc1c(C(=O)Nc2ccc(Cl)c(C(F)(F)F)c2)sc2nc3c(cc12)N1CCC3CC1	TGFb SMAD3 inh inconclusive, TDP1 cell noCPT 13µM, DT40 TDP1 CPT 13µM (no result: IL1B secr inh, S-ASM inh)
Clc1cncc(N2CCNCC2)n1	none (no result: TGFb SMAD3 inh, IL1B secr inh, HepG2 tox, S-ASM inh)
CN1Cc2cccnc2N(C)Cc2cc(Cl)ccc21	TGFb SMAD3 inh inconclusive, DT40 TDP1 CPT inconclusive
CC(=NCCC1=CCCCC1)c1c(O)n(-c2ccccc2)c(=O)[nH]c1=O	IL1B secr inh inconclusive, TDP1 cell noCPT inconclusive
CN1C[C@@H](CO)C=C2c3cccc4[nH]cc(c34)CC21 (stereo partly specified)	none (no result: IL1B secr inh, S-ASM inh)
CCCCCCOc1ccc(CN2CCN(CC)CC2)cc1	TGFb SMAD3 inh inconclusive, IL1B secr inh inconclusive, TDP1 cell noCPT 23µM, DT40 TDP1 CPT inconclusive
Nc1c(C(=O)Nc2cccc(Br)c2)sc2nc3c(cc12)N1CCC3CC1	none (no result: IL1B secr inh, TDP1 cell noCPT, DT40 TDP1 CPT, S-ASM inh)
O=C1NC(=O)N(c2ccccc2)C(=O)/C1=C/c1coc2ccc(O)cc2c1=O	TGFb SMAD3 inh inconclusive, TDP1 cell noCPT 15µM, DT40 TDP1 CPT 23µM
COc1ccc(OCC(=O)N2CCN(Cc3ccc4c(c3)OCO4)CC2)cc1	none
Cc1cc(-c2ccccc2)cc(-c2ccccc2)[n+]1CCc1ccccc1	TGFb SMAD3 inh inconclusive, IL1B secr inh inconclusive, TDP1 cell noCPT 0.21µM, DT40 TDP1 CPT 0.18µM
COc1cc(OC)c(OC)cc1CN1CCN(C(=O)COc2ccc3ccccc3c2)CC1	IL1B secr inh inconclusive, TDP1 cell noCPT 26µM, DT40 TDP1 CPT inconclusive
CC(CC(C)(C)N1CC1)=NO	TDP1 cell noCPT 3.3µM, DT40 TDP1 CPT 2.9µM
CCCOC(C(=O)OC1CCN(C)CC1)(c1ccccc1)c1ccccc1	TDP1 cell noCPT 12µM, DT40 TDP1 CPT 21µM (no result: TGFb SMAD3 inh, IL1B secr inh, HepG2 tox, S-ASM inh)
CC(C)(C)NC[C@H](O)c1ccc(O)cc1Cl	none (no result: TGFb SMAD3 inh, IL1B secr inh, HepG2 tox, S-ASM inh)
S=C1CN=C(c2ccccc2)c2cc(Cl)ccc2N1	TDP1 cell noCPT inconclusive, DT40 TDP1 CPT inconclusive
CCS(=O)(=O)Nc1ccc(C2=NN(C(=O)c3ccco3)C(c3ccc(Cl)o3)C2)cc1 (stereo unspecified)	IL1B secr inh -63, TDP1 cell noCPT 23µM, DT40 TDP1 CPT inconclusive
COc1ccc(OCC(=O)N2CCN(Cc3ccc(SC)cc3)CC2)cc1	TGFb SMAD3 inh inconclusive, TDP1 cell noCPT 23µM!, DT40 TDP1 CPT inconclusive
N/C(=N\[N+](=O)[O-])N1CCN(C(=O)c2ccccc2)CC1	none
CCc1ccccc1NC(=O)C1CCCN(c2ncnc3onc(C)c23)C1 (stereo unspecified)	TDP1 cell noCPT 9.2µM, DT40 TDP1 CPT 18µM (no result: IL1B secr inh, S-ASM inh)

From PubChem
